7 molecules from ChEMBL document CHEMBL2218924, “A broad activity screen in support of a chemogenomic map for kinase signalling research and drug discovery” (Biochem J, 2013) can be followed below.

Test [1] has as its target Serine/threonine-protein kinase PAK 4 (Homo sapiens) (UniProt O96013). To be noted: at 1 µM.
For test [2] the target is unchanged. To be noted: at 10 µM.
Test [3] has as its target Serine/threonine-protein kinase PAK 5 (Homo sapiens) (UniProt Q9P286). To be noted: at 1 µM.
Test [4] has the same target. Particulars: at 10 µM.
In test [5] the target is Serine/threonine-protein kinase PAK 6 (Homo sapiens) (UniProt Q9NQU5). To be noted: at 1 µM.
Test [6] shares this target. Particulars: at 10 µM.
For test [7], the target named is PAS domain-containing serine/threonine-protein kinase (Homo sapiens) (UniProt Q96RG2). To be noted: at 10 µM.
For test [8], the target named is Activated CDC42 kinase 1 (Homo sapiens) (UniProt Q07912). Particulars: at 1 µM.
Test [9] has the same target. To be noted: at 10 µM.
Test [10] concerns the target ALK tyrosine kinase receptor (Homo sapiens) (UniProt Q9UM73). Particulars: at 1 µM.
Test [11] has the same target. To be noted: at 10 µM.
Test [12] concerns the target T1, Activin receptor type-1B (Homo sapiens) (UniProt P36896).
T1 sequence (whole entry): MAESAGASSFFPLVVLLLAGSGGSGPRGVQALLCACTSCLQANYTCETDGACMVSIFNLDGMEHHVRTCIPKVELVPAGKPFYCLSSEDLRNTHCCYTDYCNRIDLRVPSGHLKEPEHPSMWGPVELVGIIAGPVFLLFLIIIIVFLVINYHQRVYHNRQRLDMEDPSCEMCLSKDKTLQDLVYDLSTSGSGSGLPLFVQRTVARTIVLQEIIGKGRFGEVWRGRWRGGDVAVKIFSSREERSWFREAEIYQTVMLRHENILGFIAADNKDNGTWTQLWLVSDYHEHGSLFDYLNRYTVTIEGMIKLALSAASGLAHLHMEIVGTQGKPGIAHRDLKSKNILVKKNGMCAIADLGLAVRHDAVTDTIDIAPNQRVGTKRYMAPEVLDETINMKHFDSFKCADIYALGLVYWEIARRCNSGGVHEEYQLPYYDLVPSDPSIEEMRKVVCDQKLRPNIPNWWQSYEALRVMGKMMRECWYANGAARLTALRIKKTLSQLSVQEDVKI
To be noted: at 1 µM.

The target in test [13] is T1, Activin receptor type-1B (Homo sapiens). Particulars: at 10 µM.
The target of test [14] is T2, AMP-activated protein kinase (AMPK) alpha-1/beta-1/gamma-1 (Homo sapiens) (UniProt P54619+Q9Y478+Q13131). Particulars: at 1 µM.
Test [15] deals with T2, AMP-activated protein kinase (AMPK) alpha-1/beta-1/gamma-1 (Homo sapiens). Particulars: at 10 µM.
The target in test [16] is T3, AMP-activated protein kinase, AMPK (Homo sapiens) (UniProt P54646+O43741+P54619+Q9UGJ0+Q9Y478+Q13131+Q9UGI9). To be noted: at 1 µM.
For test [17], the target named is T3, AMP-activated protein kinase, AMPK (Homo sapiens). To be noted: at 10 µM.
In test [18] the target is T4, NUAK family SNF1-like kinase 1 (Homo sapiens) (UniProt O60285).
T4 sequence (whole entry): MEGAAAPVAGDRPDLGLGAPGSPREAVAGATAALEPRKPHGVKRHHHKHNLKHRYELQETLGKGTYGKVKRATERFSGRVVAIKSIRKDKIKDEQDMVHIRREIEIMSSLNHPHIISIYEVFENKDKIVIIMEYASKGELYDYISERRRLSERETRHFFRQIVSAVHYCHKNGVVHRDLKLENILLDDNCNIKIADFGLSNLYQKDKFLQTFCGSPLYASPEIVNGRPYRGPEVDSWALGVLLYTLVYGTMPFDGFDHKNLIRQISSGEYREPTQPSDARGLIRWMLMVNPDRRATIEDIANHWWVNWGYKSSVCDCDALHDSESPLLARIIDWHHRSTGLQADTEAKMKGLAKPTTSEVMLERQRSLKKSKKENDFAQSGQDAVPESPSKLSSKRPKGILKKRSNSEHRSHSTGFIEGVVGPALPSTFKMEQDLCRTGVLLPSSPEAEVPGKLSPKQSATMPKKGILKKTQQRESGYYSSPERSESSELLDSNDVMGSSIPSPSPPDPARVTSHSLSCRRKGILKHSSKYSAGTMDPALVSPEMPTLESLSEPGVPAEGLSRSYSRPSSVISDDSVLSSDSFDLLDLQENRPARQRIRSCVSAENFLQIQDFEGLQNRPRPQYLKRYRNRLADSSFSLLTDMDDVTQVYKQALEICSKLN
To be noted: at 1 µM.

Test [19] addresses T4, NUAK family SNF1-like kinase 1 (Homo sapiens). To be noted: at 10 µM.
For test [20], the target named is T5, Mitogen-activated protein kinase kinase kinase 5 (Homo sapiens) (UniProt Q99683).
T5 sequence (whole entry): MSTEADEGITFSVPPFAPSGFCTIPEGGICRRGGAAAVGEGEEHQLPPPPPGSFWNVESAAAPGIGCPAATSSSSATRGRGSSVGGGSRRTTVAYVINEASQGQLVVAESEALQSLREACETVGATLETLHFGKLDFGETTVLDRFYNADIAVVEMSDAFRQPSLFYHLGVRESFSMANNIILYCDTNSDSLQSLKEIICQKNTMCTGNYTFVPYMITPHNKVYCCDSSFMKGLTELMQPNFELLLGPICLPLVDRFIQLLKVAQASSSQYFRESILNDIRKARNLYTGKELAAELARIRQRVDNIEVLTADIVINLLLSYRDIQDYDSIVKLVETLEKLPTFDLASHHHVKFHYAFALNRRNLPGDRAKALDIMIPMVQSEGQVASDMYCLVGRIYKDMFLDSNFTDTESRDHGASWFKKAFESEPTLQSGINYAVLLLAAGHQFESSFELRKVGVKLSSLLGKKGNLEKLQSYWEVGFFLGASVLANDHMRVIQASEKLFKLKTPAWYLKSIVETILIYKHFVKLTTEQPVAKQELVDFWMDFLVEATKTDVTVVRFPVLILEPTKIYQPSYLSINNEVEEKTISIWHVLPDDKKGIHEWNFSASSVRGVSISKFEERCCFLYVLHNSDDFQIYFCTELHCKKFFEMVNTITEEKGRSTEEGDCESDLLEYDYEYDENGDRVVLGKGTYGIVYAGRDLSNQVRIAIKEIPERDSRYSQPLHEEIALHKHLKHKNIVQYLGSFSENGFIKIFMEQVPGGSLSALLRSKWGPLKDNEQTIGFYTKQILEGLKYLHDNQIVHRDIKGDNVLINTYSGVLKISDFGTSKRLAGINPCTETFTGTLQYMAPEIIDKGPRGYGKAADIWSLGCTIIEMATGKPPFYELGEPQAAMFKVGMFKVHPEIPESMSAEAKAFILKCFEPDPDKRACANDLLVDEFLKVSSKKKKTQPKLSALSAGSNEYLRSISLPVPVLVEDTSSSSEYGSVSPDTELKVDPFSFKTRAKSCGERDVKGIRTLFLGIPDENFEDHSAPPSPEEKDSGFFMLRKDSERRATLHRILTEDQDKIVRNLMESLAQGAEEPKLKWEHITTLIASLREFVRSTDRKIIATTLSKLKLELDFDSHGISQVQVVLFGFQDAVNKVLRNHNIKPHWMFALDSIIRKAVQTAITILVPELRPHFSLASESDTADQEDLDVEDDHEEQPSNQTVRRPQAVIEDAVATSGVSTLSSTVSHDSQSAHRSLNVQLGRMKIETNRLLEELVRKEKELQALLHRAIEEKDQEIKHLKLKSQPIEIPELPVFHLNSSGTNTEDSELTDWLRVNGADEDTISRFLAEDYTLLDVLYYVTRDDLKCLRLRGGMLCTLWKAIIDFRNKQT
Particulars: at 1 µM.

Serine/threonine-protein kinase PAK 4 (Homo sapiens), sequence (O96013 whole entry, looked up): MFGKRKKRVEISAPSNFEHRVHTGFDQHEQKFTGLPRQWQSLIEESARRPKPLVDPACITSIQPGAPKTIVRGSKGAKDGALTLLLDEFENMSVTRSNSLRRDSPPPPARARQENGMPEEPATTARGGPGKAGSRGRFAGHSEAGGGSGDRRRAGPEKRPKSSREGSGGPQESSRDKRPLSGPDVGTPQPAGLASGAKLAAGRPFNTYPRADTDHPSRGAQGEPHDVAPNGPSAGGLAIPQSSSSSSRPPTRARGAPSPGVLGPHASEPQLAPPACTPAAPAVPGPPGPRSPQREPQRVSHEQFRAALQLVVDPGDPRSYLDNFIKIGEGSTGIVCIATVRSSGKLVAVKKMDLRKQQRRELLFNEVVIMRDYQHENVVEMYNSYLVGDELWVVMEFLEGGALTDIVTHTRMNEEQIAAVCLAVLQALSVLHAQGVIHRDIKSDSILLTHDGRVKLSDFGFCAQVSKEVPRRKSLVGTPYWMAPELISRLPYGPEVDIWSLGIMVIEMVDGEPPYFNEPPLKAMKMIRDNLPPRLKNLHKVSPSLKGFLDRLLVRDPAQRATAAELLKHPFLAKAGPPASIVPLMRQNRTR
Serine/threonine-protein kinase PAK 6 (Homo sapiens), sequence (Q9NQU5 whole entry, looked up): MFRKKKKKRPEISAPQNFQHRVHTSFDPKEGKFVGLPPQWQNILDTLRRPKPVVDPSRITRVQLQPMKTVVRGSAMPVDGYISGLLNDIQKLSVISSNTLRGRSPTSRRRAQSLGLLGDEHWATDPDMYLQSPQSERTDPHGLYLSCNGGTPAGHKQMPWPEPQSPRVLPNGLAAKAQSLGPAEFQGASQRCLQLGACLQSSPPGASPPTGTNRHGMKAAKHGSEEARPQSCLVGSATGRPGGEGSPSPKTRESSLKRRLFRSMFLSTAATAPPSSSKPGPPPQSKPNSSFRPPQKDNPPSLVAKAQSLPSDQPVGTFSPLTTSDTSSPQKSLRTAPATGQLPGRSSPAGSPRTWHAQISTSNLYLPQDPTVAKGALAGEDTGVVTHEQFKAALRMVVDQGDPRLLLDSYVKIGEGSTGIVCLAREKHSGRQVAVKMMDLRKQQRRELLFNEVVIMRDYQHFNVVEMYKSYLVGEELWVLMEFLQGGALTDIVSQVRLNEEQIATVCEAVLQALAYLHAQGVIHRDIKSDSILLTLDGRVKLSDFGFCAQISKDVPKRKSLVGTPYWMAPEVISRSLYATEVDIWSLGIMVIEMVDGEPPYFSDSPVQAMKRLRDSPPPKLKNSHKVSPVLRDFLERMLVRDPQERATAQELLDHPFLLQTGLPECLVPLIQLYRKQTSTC
PAS domain-containing serine/threonine-protein kinase (Homo sapiens), sequence (Q96RG2 whole entry, the tested form may be a part): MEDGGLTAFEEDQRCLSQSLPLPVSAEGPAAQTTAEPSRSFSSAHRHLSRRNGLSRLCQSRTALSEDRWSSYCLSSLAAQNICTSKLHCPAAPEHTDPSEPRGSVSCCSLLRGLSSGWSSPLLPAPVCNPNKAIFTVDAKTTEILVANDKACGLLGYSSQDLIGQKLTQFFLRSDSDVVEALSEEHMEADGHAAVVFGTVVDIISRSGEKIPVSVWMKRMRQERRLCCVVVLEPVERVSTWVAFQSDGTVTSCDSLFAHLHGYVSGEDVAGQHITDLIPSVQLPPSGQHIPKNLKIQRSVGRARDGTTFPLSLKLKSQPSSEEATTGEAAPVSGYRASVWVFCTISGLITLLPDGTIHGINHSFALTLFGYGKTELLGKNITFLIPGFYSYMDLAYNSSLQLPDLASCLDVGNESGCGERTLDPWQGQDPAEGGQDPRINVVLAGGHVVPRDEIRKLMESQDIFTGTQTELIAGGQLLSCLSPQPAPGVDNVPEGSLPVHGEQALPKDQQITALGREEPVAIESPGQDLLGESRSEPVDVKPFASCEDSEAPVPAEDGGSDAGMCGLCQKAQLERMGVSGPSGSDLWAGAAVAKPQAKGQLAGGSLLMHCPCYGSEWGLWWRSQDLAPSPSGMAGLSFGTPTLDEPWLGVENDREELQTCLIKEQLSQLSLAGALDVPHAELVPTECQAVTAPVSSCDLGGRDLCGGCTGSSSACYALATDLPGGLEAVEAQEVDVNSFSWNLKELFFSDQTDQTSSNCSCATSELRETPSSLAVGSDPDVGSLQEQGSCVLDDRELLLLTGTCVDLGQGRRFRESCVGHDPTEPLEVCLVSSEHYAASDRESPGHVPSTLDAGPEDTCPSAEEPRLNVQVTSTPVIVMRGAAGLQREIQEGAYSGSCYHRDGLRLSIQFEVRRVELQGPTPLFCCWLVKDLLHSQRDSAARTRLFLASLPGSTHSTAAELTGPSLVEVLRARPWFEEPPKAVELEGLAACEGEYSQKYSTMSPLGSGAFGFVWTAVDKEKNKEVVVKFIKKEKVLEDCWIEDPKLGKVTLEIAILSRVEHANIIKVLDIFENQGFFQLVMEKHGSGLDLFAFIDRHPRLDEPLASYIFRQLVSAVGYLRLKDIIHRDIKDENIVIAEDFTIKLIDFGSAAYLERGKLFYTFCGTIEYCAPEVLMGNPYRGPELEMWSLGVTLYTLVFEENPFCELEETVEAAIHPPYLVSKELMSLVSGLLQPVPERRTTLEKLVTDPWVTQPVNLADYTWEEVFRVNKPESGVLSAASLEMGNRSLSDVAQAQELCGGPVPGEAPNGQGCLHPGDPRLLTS
Serine/threonine-protein kinase PAK 5 (Homo sapiens), sequence (Q9P286 whole entry, looked up): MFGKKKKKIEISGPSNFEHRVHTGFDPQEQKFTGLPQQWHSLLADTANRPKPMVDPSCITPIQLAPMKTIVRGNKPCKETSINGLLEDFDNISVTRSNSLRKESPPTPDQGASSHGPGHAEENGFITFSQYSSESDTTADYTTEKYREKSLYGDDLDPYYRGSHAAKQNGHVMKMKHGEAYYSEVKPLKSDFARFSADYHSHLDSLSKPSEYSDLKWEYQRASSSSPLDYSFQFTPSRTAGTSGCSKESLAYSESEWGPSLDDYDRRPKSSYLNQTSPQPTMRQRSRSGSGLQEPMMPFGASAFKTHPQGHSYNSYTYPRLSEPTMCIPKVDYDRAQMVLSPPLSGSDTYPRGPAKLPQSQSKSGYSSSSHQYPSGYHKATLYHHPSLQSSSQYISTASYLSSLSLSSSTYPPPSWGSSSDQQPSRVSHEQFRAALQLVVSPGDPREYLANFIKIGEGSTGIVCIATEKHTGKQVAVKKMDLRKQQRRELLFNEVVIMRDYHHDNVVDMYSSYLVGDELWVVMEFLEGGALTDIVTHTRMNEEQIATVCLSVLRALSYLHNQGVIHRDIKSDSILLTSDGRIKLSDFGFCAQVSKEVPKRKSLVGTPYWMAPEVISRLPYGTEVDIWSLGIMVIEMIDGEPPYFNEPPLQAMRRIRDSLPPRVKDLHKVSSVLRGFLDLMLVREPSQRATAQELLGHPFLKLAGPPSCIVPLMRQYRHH
T2 sequence (P54619 whole entry): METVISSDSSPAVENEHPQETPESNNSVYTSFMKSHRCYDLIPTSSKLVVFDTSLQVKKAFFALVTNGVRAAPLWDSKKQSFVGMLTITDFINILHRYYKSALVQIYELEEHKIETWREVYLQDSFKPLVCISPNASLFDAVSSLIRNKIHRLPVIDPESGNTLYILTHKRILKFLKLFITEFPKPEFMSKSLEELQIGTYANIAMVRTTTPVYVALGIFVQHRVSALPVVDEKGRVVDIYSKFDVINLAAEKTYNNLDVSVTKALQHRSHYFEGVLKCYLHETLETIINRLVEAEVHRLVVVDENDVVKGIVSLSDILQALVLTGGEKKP
T2 sequence (Q13131 whole entry partner): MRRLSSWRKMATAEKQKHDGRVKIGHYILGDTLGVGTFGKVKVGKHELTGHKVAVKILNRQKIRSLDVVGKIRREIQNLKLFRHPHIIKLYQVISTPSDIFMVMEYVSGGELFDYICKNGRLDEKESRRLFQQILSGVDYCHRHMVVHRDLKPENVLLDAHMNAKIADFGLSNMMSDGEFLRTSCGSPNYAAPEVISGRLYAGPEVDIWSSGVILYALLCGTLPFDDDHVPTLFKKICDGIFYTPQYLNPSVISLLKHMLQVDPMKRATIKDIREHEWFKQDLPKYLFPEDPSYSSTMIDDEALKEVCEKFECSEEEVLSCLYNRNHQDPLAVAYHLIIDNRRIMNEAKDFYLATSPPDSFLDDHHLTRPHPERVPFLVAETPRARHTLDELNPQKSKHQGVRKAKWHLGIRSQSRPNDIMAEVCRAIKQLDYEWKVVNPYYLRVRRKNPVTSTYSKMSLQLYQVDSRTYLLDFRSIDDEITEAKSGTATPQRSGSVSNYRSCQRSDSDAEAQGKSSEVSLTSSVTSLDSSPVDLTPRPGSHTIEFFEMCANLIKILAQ
T2 sequence (Q9Y478 2-270 partner limits assumed): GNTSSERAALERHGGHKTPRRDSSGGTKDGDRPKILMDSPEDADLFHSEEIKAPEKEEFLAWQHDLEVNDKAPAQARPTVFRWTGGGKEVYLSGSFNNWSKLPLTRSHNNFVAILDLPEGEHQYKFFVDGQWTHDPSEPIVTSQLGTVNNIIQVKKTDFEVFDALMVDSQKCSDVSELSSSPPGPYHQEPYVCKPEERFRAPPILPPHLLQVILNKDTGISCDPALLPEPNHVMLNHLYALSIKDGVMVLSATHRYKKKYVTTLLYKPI

With `Nc1nc(Nc2ccc(S(N)(=O)=O)cc2)nn1C(=S)Nc1c(F)cccc1F`, the residual activity is 6% in test [1]; 0% in test [2]; 9% in test [3]; 1% in [4]; 14% in test [5]; 4% in test [6]. For the same molecule, the residual activity in [7] was found to be 89%; in test [8], 9%; in test [9], 0%; in [10] it was 16%; in test [11], 1%; in [12] it was 7%. Besides, the residual activity was -4% in test [13]; -2% in [14]; -1% in test [15]; -3% in test [16]; 0% in [17]; 1% in [18]. The residual activity in [19] came to 0%; in [20], 1%.
`Nc1n[nH]c2nnc(-c3c(-c4ccccc4)nn4ccccc34)cc12`: the residual activity in [1] amounted to 94%; in test [2], 90%; in [3] it was 112%; in [4], 90%; in [5] it was 93%; in test [6], 99%. Besides, the residual activity in [7] amounted to 114%; in test [8], 61%; in [9], 29%; in [10] it was 77%; in [11], 93%; in test [12] it was 111%. Moreover, the residual activity in [13] was 86%; in [14], 90%; in test [15] it was 82%; in test [16], 92%; in [17], 98%; in test [18], 105%. Besides, the values for the residual activity in test [19] and in test [20] were 79% and 96%, respectively.
For the molecule `Oc1c2ccccc2c2c3c(cccc13)N=N2`, the residual activity amounted to 88% in test [1]; 45% in test [2]; 99% in test [3]; 64% in test [4]; 91% in [5]; 49% in test [6]. Further, the residual activity in test [7] was 81%; in test [8] it was 50%; in test [9], 12%; in test [10], 61%; in test [11] it was 29%; in [12] it was 86%. Moreover, the residual activity in test [13] was 84%; in test [14], 64%; in [15], 24%; in test [16], 69%; in [17], 28%; in test [18], 28%. Besides, the residual activity in test [19] turned out to be 17%; in [20] it was 36%.
`Cc1ccc(NC2=CC(=O)c3sc(C)nc3C2=O)cc1`: the residual activity in test [1] is 98%; in test [2], 93%; in test [3], 121%; in test [4], 94%; in test [5], 102%; in test [6] it was 80%. Moreover, the residual activity was determined as 82% in [7]; 80% in test [8]; 71% in test [9]; 86% in [10]; 93% in [11]; 105% in test [12]. Moreover, the residual activity in test [13] was 113%; in test [14] it was 88%; in test [15], 84%; in test [16], 94%; in test [17] it was 107%; in test [18] it was 108%. The residual activity is 89% in test [19] and 110% in test [20].
On to `Cc1nc2cc3nc(-c4cccs4)cnc3cc2n1C`, for which the residual activity in test [1] amounted to 95%; in test [2], 101%; in [3] it was 106%; in [4], 105%; in [5] it was 111%; in test [6], 102%. The residual activity is 86% in test [7]; 107% in test [8]; 74% in test [9]; 93% in [10]; 112% in test [11]; 123% in test [12]. The residual activity is 88% in test [13]; 116% in [14]; 83% in test [15]; 118% in [16]; 85% in test [17]; 116% in test [18]. In addition, the results for the residual activity in [19] and in test [20] were 78% and 109%, respectively.
As for `Cc1nc(-c2ccccc2)c(-c2ccncc2)o1`, the residual activity in test [1] stood at 100%; in test [2], 104%; in test [3], 106%; in [4], 95%; in test [5], 109%; in test [6], 90%. In addition, the residual activity stood at 91% in test [7]; 74% in [8]; 64% in [9]; 100% in [10]; 99% in test [11]; 119% in [12]. The residual activity is 88% in test [13]; 105% in test [14]; 108% in test [15]; 114% in test [16]; 114% in test [17]; 99% in [18]. The residual activity in test [19] was determined as 88%; in test [20], 100%.
Regarding `CC(C)n1cnc2/c(=N/c3cccc(Cl)c3)nc(NCCO)[nH]c21`, the residual activity in test [1] was determined as 62%; in test [2], 15%; in test [3], 80%; in test [4] it was 33%; in [5], 43%; in test [6], 25%. Moreover, the residual activity came to 114% in test [7]; 14% in test [8]; 5% in test [9]; 81% in test [10]; 52% in test [11]; 103% in [12]. Also, the residual activity in test [13] is 120%; in test [14], 76%; in test [15], 30%; in [16], 88%; in test [17], 45%; in test [18], 75%. The values for the residual activity in test [19] and in [20] were 29% and 90%, respectively.
